Only some compounds are listed: those with a hit (about 1.3% of all), similar ones and a draw of the others.
SARS 3CLpro inh = SARS-CoV 3CLpro protease inhibition; actives 0.14% (n = 290,000); P0C6X7; recombinant SARS-CoV 3CLpro, quenched FRET peptide cleavage; AID 1706; inhibition, % at 6 µM; in the data active = inhibition above about 12%
CCHFV vOTU inh = blocks the CCHF virus ovarian tumor domain protease. AID 651958. actives 0.55% (n = 370,000). inhibition, % at 11.5 µM. CCHFV vOTU protease, Pep-AMC fluorescence; in the data active = inhibition above about 30%; note: 0% = vehicle wells with enzyme and 100% = no enzyme wells
PrP UTR inh = suppresses PrP 5' UTR mRNA reporter expression; cell-based PrP 5' UTR mRNA reporter, plate reader; inhibition, % (test concentration not listed); actives 0.35% (n = 340,000); AID 488862; in the data active = inhibition above about 52%; note: 0 = median of the neutral control wells
PrPC surface inh = inhibitors of human cell surface prion protein PrPC. P04156. TR-FRET read-out. inhibition, % at 13.8 µM. actives 0.43% (n = 370,000). AID 720596; in the data active = inhibition above about 24%; note: 0% = median of the test wells and 100% = reference compound wells
PrP UTR cherry = prion 5' UTR mRNA inhibition, cherry-pick retest; shares compounds with PrP UTR inh; cell-based prion protein 5' UTR reporter, plate reader; inhibition, % at 2.5 µM; actives 48% (n = 1,100); in the data active = inhibition above about 54%; inconclusive = no clear call, values can overlap the other calls
* marks the source's active call; other numbers are inactive results; u = inconclusive; x = no result shown; ! = not active in a repeat.

SMILES | SARS 3CLpro inh | CCHFV vOTU inh | PrP UTR inh | PrPC surface inh | PrP UTR cherry
CC(C)CC1(C)NC(=O)N(CC(=O)Nc2ccc(F)c(F)c2F)C1=O (stereo unspecified) | x | 6 | -16 | -1 | x
CCc1ccc(N(C(=O)c2csnn2)C(C(=O)NC2CCCC2)c2cccnc2)cc1 (stereo unspecified) | 5 | -2 | -4 | -5 | x
COc1ccc(-c2csc3ncnc(N4CCN(S(=O)(=O)c5ccc(C)c(C)c5)CC4)c23)cc1 | x | -11 | -10 | 3 | x
CC1=CC2=NC(=O)/C(=C/c3cccs3)C(=N)N2O1 | 6 | -8 | -14 | -6 | x
Cc1ccccc1NC(=S)NCc1ccc2c(c1)cc(C)n2C | 0 | -1 | -21 | 13 | x
Oc1ccc(/C=C/c2ccc3ccccc3n2)cc1 | -2 | 3 | 57* | 4 | u
O=C(N/N=C/c1ccc[nH]1)c1ccc(COc2cccc3cccnc23)cc1 | -2 | 18 | -26 | 14 | x
Cc1ccc(S(=O)(=O)Nc2ccccc2NS(=O)(=O)c2ccc(C)cc2)cc1 | x | 19 | x | 9 | x
CCCCCN1C=CC(=C2C(=O)c3ccccc3C2=O)C=C1 | 0 | 11 | 89* | -12 | 89*
CSC1SCC2C(=O)N(C)C(C(C)C)C(=O)OCC(NC(=O)c3cnc4ccccc4n3)C(=O)NC(C)C(=O)N(C)C1C(=O)N(C)C(C(C)C)C(=O)OCC(NC(=O)c1cnc3ccccc3n1)C(=O)NC(C)C(=O)N2C (stereo unspecified) | x | 15 | 92* | 26* | 93*
Cc1cc2sc3ccc(C#CC4(O)CCCCC4)cc3c(=O)c2cc1C | x | 13 | 92* | 2 | 93*
O=C(CSc1ccccc1)NCc1ccc(F)cc1 | 4 | -1 | -30 | -1 | x
O=C(O)c1cccc(-c2noc(-c3cccc(Cl)c3)n2)c1 | x | 14 | 81* | 3 | 84*
CC1CCC(=O)N(CCOc2ccccc2)CC1 (stereo unspecified) | -9 | -3 | -37 | -6 | x
Cc1sc(NC(=S)NC(=O)CCc2ccccc2)c(C(N)=O)c1C | 2 | -10 | 54* | 15 | 81*
CCC(=O)Nc1cccc(-c2ccc(N3CCC(C)CC3)nn2)c1 | 1 | -4 | 24 | -8 | x
CCCCN1CCNC[C@@H]1c1ccccc1 | x | 17 | -24 | -1 | x
CC(=O)NCCc1ccc(C(=O)COC(=O)C2CCCCC2)cc1 | x | 4 | 72* | 2 | 34
CCc1ccc(S(=O)(=O)/N=C2\C=C(Nc3ccc(O)cc3)C(=O)c3ccccc32)cc1 | 8 | x | -22 | x | x
Cn1c(-c2ccccc2)cc2onc(-c3ccccc3)c2c1=O | x | 5 | 63* | 6 | 32
O=C(CC(O)CCc1ccccc1)c1ccc(O)cc1 (stereo unspecified) | x | 6 | 79* | 11 | -16
CCN(CC)CC(=O)NC1CCCc2c1cnn2-c1cc(F)cc(F)c1 (stereo unspecified) | 1 | 3 | -32 | 5 | x
Cc1cnc(C(=O)OC(C)C(=O)Nc2ccc(Oc3ccccc3)cc2)cn1 (stereo unspecified) | x | 15 | 90* | 1 | -12
C#C[C@]1(O)CC[C@H]2[C@@H]3CCc4cc(OC5CCCC5)ccc4[C@H]3CC[C@@]21C | -2 | -1 | 61*! | -2 | -13
COC(=O)[C@H](CC(C)C)N(CCc1cn(CC2CCCCC2)nn1)S(=O)(=O)c1ccc(F)cc1Br | x | 7 | x | 6 | x
SMILES | SARS 3CLpro inh | CCHFV vOTU inh | PrP UTR inh | PrPC surface inh | PrP UTR cherry
COc1ccc(-c2ccnc3cc(C(=O)O)nn23)cc1 | 8 | -37 | 84* | -34 | -9
CN(C)c1ccc(/C=C/c2ccc3ccccc3n2)cc1 | 1 | x | 84* | x | u
CCc1ccc(S(=O)(=O)/N=C2\C=CC(=O)c3ccccc32)cc1 | 0 | x | x | x | x
CCN1C(=O)N[C@@H](CCc2ccccc2)[C@H](C(C)=O)[C@H]1C | x | 2 | 66* | -3 | -26
CC(=NNc1ccc2ccccc2n1)c1ccccc1O | x | 1 | 67* | 3 | 47
COc1ccc(C(=O)Nc2ccc(C)cn2)c(OC)c1 | -4 | 0 | 79* | 2 | 75*
O=C(CNCc1ccco1)Nc1ccc(N2CCCCCC2)cc1 | 1 | 4 | 83* | -3 | -12
COc1ccc(OC)c(-c2nnc(NC(=O)C(C)Sc3nncn3C)s2)c1 (stereo unspecified) | 1 | -1 | -5 | -9 | x
Cc1ccccc1CSc1nnc([C@@H]2CCCN2)o1 | -3 | -6 | 74* | 0 | 4
O=[N+]([O-])c1c(Nc2ccccc2O)cc(Cl)c2nonc12 | 4 | 13 | -23 | -21 | x
COC(=O)CCC(=O)NC(=S)Nc1sc(C)c(C)c1C(N)=O | -1 | -3 | 67* | 9 | 86*
Cc1cc(C)c(NC(=O)c2c[nH]c(=S)n2-c2ccc(F)cc2)c(C)c1 | 5 | -10 | -19 | 2 | x
O=S(=O)(Cc1cc(-c2ccccc2)no1)c1ccccc1 | -2 | -9 | 51* | 1 | 5
CC1(C)CC(=O)C2=C(C1)NC(=O)CC2c1cc(F)ccc1F (stereo unspecified) | -2 | 6 | 2 | 7 | x
COc1ccc(C(CNC(=O)C(CCSC)NC(=O)c2ccccc2Cl)N2CCCCC2)cc1 (stereo unspecified) | x | -1 | 72* | 1 | -21
Cc1c2c(=O)n(-c3nc4ccccc4s3)nc-2cc(O)n1Cc1ccccc1 | 10 | x | 65* | x | 35
COc1ccc(/C=C/C(=O)N(C(C)C)C(C)C)cc1Br | -6 | 6 | x | 11 | x
O=C(Nc1cccc(S(=O)(=O)N2CCOCC2)c1)c1cnn2c(C(F)F)cc(-c3ccccc3)nc12 | 0 | 2 | 80* | 7 | 18
O=C(CCCN1C(=O)/C(=C/c2ccccc2Cl)SC1=S)NCCCN1CCOCC1 | 4 | 21 | 17 | -7 | x
CC(=O)Nc1ccc(S(=O)(=O)N2CCN(c3cc(C)nc4ncnn34)CC2)cc1 | -2 | -1 | -6 | -7 | x
Cc1c(/C=N/NC(=O)c2ccc3c(c2)OCO3)cnn1C | 4 | 7 | -13 | 6 | x
CN(C)c1ccc(/C=C2\SC(N3CCCCC3)=NC2=O)cc1 | -5 | -2 | 57* | 1 | 42
Cn1c2ccccc2c(=O)c2ccc(C#CC3(N)CCCCC3)cc21 | -6 | -48 | -11 | 2 | x
O=C(O)c1cccc2c1Oc1ccccc1S2(=O)=O | x | -10 | -11 | 7 | x
CCCC(=O)Nc1ccc(C(=O)NNC(=S)NC(=O)c2cccs2)cc1 | 0 | -9 | -23 | -4 | x
SMILES | SARS 3CLpro inh | CCHFV vOTU inh | PrP UTR inh | PrPC surface inh | PrP UTR cherry
Cc1csc(NC(=O)C2CC(=O)N(c3ccc4c(c3)OCCO4)C2)n1 (stereo unspecified) | x | -2 | -26 | 6 | x
COc1ccc(OC)c(-c2csc(NC(=O)Cc3ccc(F)cc3)n2)c1 | 4 | -2 | -19 | 14 | x
CS(=O)(=O)C1=NN2C(=N)/C(=C\c3ccc(OC(=O)c4ccco4)cc3)C(=O)N=C2S1 | 2 | 0 | 0 | -6 | x
O=C(CN1C(=O)c2ccccc2S1(=O)=O)c1ccc2c(c1)OCCO2 | -7 | 1 | 91* | -8 | 93*
COc1cc2c(c(OC)c1O)-c1ccc(OC)c(=O)cc1C(NC(=O)C(F)(F)F)CC2 (stereo unspecified) | x | 11 | 54* | -11 | 90*
O=C(/C=C\Nc1ccc2c(c1)OCO2)c1ccccn1 | 6 | 8 | 80* | -3 | 78*
CC(C)(C)c1ccc(C(=O)Nc2ccc(CC(=O)O)cc2)o1 | 5 | -8 | 72* | 6 | 75*

Screening data (PubChem)
